# Laboratory results reported in the supplement of paper PMC8728848.
# This is one part of a sample in which the strongest signals are shown more often than they occur.
# How the values were obtained:
# Assay in all cases: glycan array binding signal (z-score within array); higher = stronger binding
# Conditions in all cases: glycan notation: IUPAC condensed, linker removed
# Gal3S6S(b1-4)GlcNAc = molecular target: Gal3S6S(b1-4)GlcNAc
# Method in brief: (§1)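 Columns mapping to the same glycan were averaged after glycan names were converted to IUPAC-condensed notation. The data come from 3228 arrays in the Consortium for Functional Glycomics database, limited to those with an available protein sequence. Binding is reported as a within-array Z-score averaged across arrays of one protein sequence and across linkers.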
# Gal4S6S(b1-4)GlcNAc = molecular target: Gal4S6S(b1-4)GlcNAc
# Method in brief: as §1
# GalNAc(b1-4)GlcNAc6S = molecular target: GalNAc(b1-4)GlcNAc6S
# Method in brief: as §1
# GalNAc3S(b1-4)GlcNAc = molecular target: GalNAc3S(b1-4)GlcNAc
# Method in brief: as §1
# Glc(b1-4)Glc = molecular target: Glc(b1-4)Glc
# Method in brief: as §1
# GlcA(b1-6)Gal = molecular target: GlcA(b1-6)Gal
# Method in brief: as §1
# [1] = molecular target: GlcNAc(a1-4)Gal(b1-4)GlcNAc(b1-3)Gal(b1-4)GlcNAc
# Method in brief: as §1
# [2] = molecular target: GlcNAc(b1-2)Gal(b1-3)GalNAc
# Method in brief: as §1
# [3] = molecular target: GlcNAc(b1-2)[GlcNAc(b1-4)]Man(a1-3)[GlcNAc(b1-4)][GlcNAc(b1-2)[GlcNAc(b1-6)]Man(a1-6)]Man(b1-4)GlcNAc(b1-4)[Fuc(a1-6)]GlcNAc
# Method in brief: as §1
# [4] = molecular target: GlcNAc(b1-3)Gal(b1-4)GlcNAc(b1-3)Gal(b1-4)GlcNAc(b1-3)Gal(b1-4)GlcNAc(b1-3)Gal(b1-4)GlcNAc(b1-2)[GlcNAc(b1-3)Gal(b1-4)GlcNAc(b1-3)Gal(b1-4)GlcNAc(b1-3)Gal(b1-4)GlcNAc(b1-3)Gal(b1-4)GlcNAc(b1-6)]Man(a1-6)[GlcNAc(b1-3)Gal(b1-4)GlcNAc(b1-3)Gal(b1-4)GlcNAc(b1-3)Gal(b1-4)GlcNAc(b1-3)Gal(b1-4)GlcNAc(b1-2)Man(a1-3)]Man(b1-4)GlcNAc(b1-4)[Fuc(a1-6)]GlcNAc
# Method in brief: as §1
# [5] = molecular target: GlcNAc(b1-3)Gal(b1-4)GlcNAc(b1-3)GalNAc
# Method in brief: as §1
# [6] = molecular target: GlcNAc(b1-3)Gal(b1-4)GlcNAc(b1-6)[Gal(b1-3)]GalNAc
# Method in brief: as §1
# [7] = molecular target: GlcNAc6S(b1-3)Gal(b1-4)GlcNAc
# Method in brief: as §1
# [8] = molecular target: Man(a1-2)Man(a1-2)Man(a1-6)[Man(a1-3)]Man
# Method in brief: as §1
# Man(a1-2)Man(a1-3)Man = molecular target: Man(a1-2)Man(a1-3)Man
# Method in brief: as §1
# [9] = molecular target: Man(a1-2)Man(a1-3)[Man(a1-2)Man(a1-6)]Man(a1-6)[Man(a1-2)Man(a1-2)Man(a1-3)]Man
# Method in brief: as §1
# [10] = molecular target: Neu5Ac(a2-3)Gal(b1-3)GlcNAc(b1-3)Gal(b1-3)GlcNAc
# Method in brief: as §1
# [11] = molecular target: Neu5Ac(a2-3)Gal(b1-3)[Fuc(a1-4)]GlcNAc
# Method in brief: as §1
# [12] = molecular target: Neu5Ac(a2-3)Gal(b1-3)[Neu5Ac(a2-6)]GalNAc
# Method in brief: as §1
# [13] = molecular target: Neu5Ac(a2-3)Gal(b1-4)GlcNAc(b1-6)[Gal(b1-3)]GalNAc
# Method in brief: as §1
# [14] = molecular target: Neu5Ac(a2-3)Gal(b1-4)[Fuc(a1-3)]GlcNAc(b1-3)Gal(b1-4)GlcNAc
# Method in brief: as §1
# [15] = molecular target: Neu5Ac(a2-6)Gal(b1-4)GlcNAc(b1-2)Man(a1-3)Man(b1-4)GlcNAc(b1-4)GlcNAc
# Method in brief: as §1
# [16] = molecular target: Neu5Ac(a2-6)Gal(b1-4)GlcNAc(b1-2)Man(a1-3)[Gal(b1-4)GlcNAc(b1-2)Man(a1-6)]Man(b1-4)GlcNAc(b1-4)GlcNAc
# Method in brief: as §1
# [17] = molecular target: Neu5Ac(a2-6)Gal(b1-4)GlcNAc(b1-2)Man(a1-3)[Neu5Ac(a2-3)Gal(b1-4)GlcNAc(b1-2)Man(a1-6)]Man(b1-4)GlcNAc(b1-4)GlcNAc
# Method in brief: as §1
# [18] = molecular target: Neu5Ac(a2-6)Gal(b1-4)GlcNAc(b1-3)Gal(b1-3)GlcNAc
# Method in brief: as §1
# [19] = molecular target: Neu5Ac(a2-6)Gal(b1-4)GlcNAc(b1-6)[Gal(b1-3)]GalNAc
# Method in brief: as §1
# [20] = molecular target: Neu5Ac(a2-8)Neu5Ac(a2-8)Neu5Ac
# Method in brief: as §1
# [21] = molecular target: Neu5Ac(a2-8)Neu5Gc(a2-3)Gal(b1-4)GlcNAc
# Method in brief: as §1
# [22] = molecular target: Neu5Ac9Ac(a2-3)Gal(b1-4)GlcNAc
# Method in brief: as §1
binder,measurement,setting,value
PX9937J-pdi-523-26-523 (Parabacteroides distasonis) (protein) EPVSSISDANYWKSPDLFKAFNIGLHGLLRSQSSYNIFVLGEPRSDIYGDQPFGGEATQGVERFSYNTINAEFTGISNFANFYTTLNQINLMIRRTNETDLLGEAEKNYYLGQAYGLRAYIYFHLLRSWGDVIITTEPTLGSELDISHLDKAASPASEVMDLIKKDIDASEKAFGGDYSYKQGKCYWSKPATLMLKGEVYLWSGRQMGGGTGDYTVAKTALQDLQQNGNLKLQEKFTDVFSFNNKENSEMIFALHSGKEDDFMMWRDYNWRNNMVPQREYMAGYCDETGTPFLEIPGYNLQGLMRYQVKKDHYLKSFREGDTRLKGTLKAVYKKHEDGTLEYIAPIQYKFQGTTLEGSNERSWYDDYPIYRYADALLLLAEAKALLGEDPSTEINAVRERAYGSEYFNAHKNEVAYPNDKGSFYNDNPFEAGDENVMEAILKERLREFFFEGKRWYDLRRFGKDYVLKYTTAQESRLLWPINEGALTNNPALKQTPGY,glycan array binding signal (z-score),Gal3S6S(b1-4)GlcNAc,0.142
same,glycan array binding signal (z-score),Gal4S6S(b1-4)GlcNAc,-0.181
same,glycan array binding signal (z-score),GalNAc(b1-4)GlcNAc6S,4.57
same,glycan array binding signal (z-score),GalNAc3S(b1-4)GlcNAc,0.755
same,glycan array binding signal (z-score),Glc(b1-4)Glc,-0.296
same,glycan array binding signal (z-score),GlcA(b1-6)Gal,-0.638
same,glycan array binding signal (z-score),[1],-0.296
same,glycan array binding signal (z-score),[2],-0.438
same,glycan array binding signal (z-score),[3],-0.488
same,glycan array binding signal (z-score),[4],4.67
same,glycan array binding signal (z-score),[5],-0.404
same,glycan array binding signal (z-score),[6],-0.195
same,glycan array binding signal (z-score),[7],0.294
same,glycan array binding signal (z-score),[8],-0.284
same,glycan array binding signal (z-score),Man(a1-2)Man(a1-3)Man,-0.138
same,glycan array binding signal (z-score),[9],-0.317
same,glycan array binding signal (z-score),[10],-1
same,glycan array binding signal (z-score),[11],0.062
same,glycan array binding signal (z-score),[12],0.071
same,glycan array binding signal (z-score),[13],-0.1
same,glycan array binding signal (z-score),[14],3.41
same,glycan array binding signal (z-score),[15],-0.373
same,glycan array binding signal (z-score),[16],4.14
same,glycan array binding signal (z-score),[17],-0.327
same,glycan array binding signal (z-score),[18],-0.303
same,glycan array binding signal (z-score),[19],0.505
same,glycan array binding signal (z-score),[20],-0.094
same,glycan array binding signal (z-score),[21],9.17
same,glycan array binding signal (z-score),[22],-0.44
